FLuc counter: qHTS profiling assay for firefly luciferase inhibitor/activator using purifed enzyme and Km concentrations of substrates (counterscreen for miR-21 project) | Luciferin 4-monooxygenase (Photinus pyralis), P08659 | purified FLuc, Km substrates, luminescence inhibition | Potency, µM (highest dose often 57.5 µM), for the others: at the highest dose activity change, negative = inhibition, usual class: inhibitors | 360,000 compounds, 6.9% hits | AID 588342, 2011;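 further: plate controls were vehicle for no effect and reference inhibitor for full effect; nearly all actives have a fitted effect of over 55% in size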
Target sequence (P08659 whole entry, looked up): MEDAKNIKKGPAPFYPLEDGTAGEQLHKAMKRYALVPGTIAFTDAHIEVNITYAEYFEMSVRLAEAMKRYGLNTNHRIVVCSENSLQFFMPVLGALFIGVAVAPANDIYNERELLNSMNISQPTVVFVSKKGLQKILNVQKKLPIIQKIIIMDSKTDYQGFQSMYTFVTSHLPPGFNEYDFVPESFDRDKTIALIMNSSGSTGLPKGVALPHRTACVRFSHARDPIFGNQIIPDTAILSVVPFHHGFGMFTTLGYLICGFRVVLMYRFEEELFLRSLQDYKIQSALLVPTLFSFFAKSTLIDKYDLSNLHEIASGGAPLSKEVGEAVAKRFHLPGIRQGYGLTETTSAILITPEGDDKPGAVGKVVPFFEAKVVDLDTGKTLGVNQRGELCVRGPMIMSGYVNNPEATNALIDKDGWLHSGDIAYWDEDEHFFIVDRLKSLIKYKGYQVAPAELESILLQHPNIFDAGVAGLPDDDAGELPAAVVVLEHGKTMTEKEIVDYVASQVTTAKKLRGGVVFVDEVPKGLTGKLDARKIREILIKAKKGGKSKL
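Biochemical qHTS of compounds, final roughly 60 µM downward over six points, against 10 nM purified firefly luciferase using Km concentrations of substrates (10 uM D-luciferin, 10 uM ATP) in Tris acetate pH 7.5 buffer; luminescence output.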
SMN2 splice up: qHTS Assay for Enhancers of SMN2 Splice Variant Expression; HEK293 SMN2-luciferase splicing reporter, luminescence, 30-36 h; Potency, µM (titrated, usually from 46.1 µM), for inactives: at the top dose activity change, positive = activation, most hits filed as activators; 210,000 compounds, 2.8% hits; AID 1458, 2008; further: % of control where 0% means no effect; nearly all actives have a fitted effect of over 55% in size
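qHTS luciferase splicing reporter: luminescence rises when SMN2 exon 7 is included in transfected HEK293 cells. Compound exposure lasted 30-36 h at 37C, with 4.5 mM final sodium butyrate as control, followed by a ONE-Glo read.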
ELG1 genotoxic: qHTS screen for small molecules that induce genotoxicity in human embryonic kidney (HEK293T) cells expressing luciferase-tagged ELG1 | AID 504466, 2011 | Potency, µM (highest dose often 46 µM), inactives show at the top dose activity change, positive = activation, actives largely listed as activators | HEK293T ELG1-luciferase reporter, luminescence, 16 h | 330,000 compounds, 1.3% hits; further: % of control where 0% means no effect; nearly all actives have a fitted effect of over 60% in size
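Genotoxic stress is detected as increased luminescence from luciferase-tagged ELG1 in HEK293T cells, measured with ONE-Glo after a 16 hr treatment at 37 °C.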
Rab9 prom act: qHTS Assay for Rab9 Promoter Activators; AID 485297, 2010; 320,000 compounds, 2.8% hits; Huh7 Rab9 promoter-luciferase reporter, luminescence, 24 h; Potency, µM (titrated, usually from 9.22 µM), for the others: at the highest dose activation, negative = inhibition, hits mostly activators; further: % of control where 0% means no effect; nearly all actives have a fitted effect of over 60% in size
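Luminescence read-out: Huh7 cells stably expressing Rab9-luciferase, treated 24 h with compound at 37 °C, then lysed with luciferase reagent for 10 min at ambient before reading.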
NPC1 promoter act: qHTS Assay for NPC1 Promoter Activators. Huh7 NPC1 promoter luciferase reporter, 24 h. Potency, µM (series often up to 9.22 µM), inactives show top-dose activation, most hits filed as activators. 320,000 compounds, 2.4% hits. AID 485313, 2010; further: % of control where 0% means no effect; nearly all actives have a fitted effect of over 60% in size
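Luminescence from an NPC1 promoter-driven luciferase reporter in stably transfected Huh7 cells was measured after 24 h compound treatment at 37 °C, followed by 10 min ambient incubation with luciferase detection reagent.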
ELG1 DNA repair: qHTS screen for small molecules that inhibit ELG1-dependent DNA repair in human embryonic kidney (HEK293T) cells expressing luciferase-tagged ELG1. HEK293T ELG1-luciferase reporter, luminescence, 16 h; DNA damage induced by 5-fluorouridine. Potency, µM (highest dose often 46.1 µM), without a hit: top-dose activity change, negative = inhibition, actives largely listed as inhibitors. 330,000 compounds, 2.3% hits; further: on the % scale 0 is the no-effect control and ±100 the full control effect; nearly all actives have a fitted effect of over 55% in size
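DMSO vehicle served as the neutral condition. Each well held 2,000 cells given 5-fluorouridine plus compound; after 16 hr at 37 °C/5% CO2, ONE-Glo was added and luciferase measured 30 min later.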
Starred values were filed as active, the others as inactive; u = inconclusive; x = not tested or not shown; [ ] = dose if it differs, or a comment. The list is not random: actives were taken first. Their share in the collection is about 9.3%. The call rests on the fitted dose curve; in most records, active means well fitted curve in the direction sought with a large enough effect; inconclusive means small, poorly fitted or top-dose-only effect, or another doubt; inactive means no such curve, though single readings can be large; an effect the other way counts as inactive or inconclusive. Potency means the concentration at half of the fitted maximal effect.

SMILES	FLuc counter	SMN2 splice up	ELG1 genotoxic	Rab9 prom act	NPC1 promoter act	ELG1 DNA repair
O=C(CN1C(=O)NC(Cc2c[nH]c3ccccc23)C1=O)Nc1cccc(S(=O)(=O)N2CCCCCC2)c1 (stereo unspecified)	-1%	-37%	0%	-6%	-2%	21µM*
O=C(Oc1cccc(-n2cnnn2)c1)c1ccccc1Cl	-14%	x	0%	-3%	-5%	-4%
COc1ccc(NC(=O)CCNS(=O)(=O)c2cccc(C(C)=O)c2)cc1S(N)(=O)=O	2%	x	-1%	0%	-2%	16%
O=C(Nc1cccc(S(=O)(=O)N2CCOCC2)c1)c1cn(-c2ccccc2)nc1-c1ccc(F)cc1	-7%	9%	-5%	-4%	-2%	u
COc1ccccc1NC1=C(NC(C)=O)C(=O)c2ccccc2C1=O	u	-59%	-5%	13%	-9%	-14%
CN1C(=O)C2CN(CCc3ccccc3)CNC2N(C)C1=O (stereo unspecified)	3%	1%	1%	5%	0%	6%
Cc1ccsc1CN1CCC(C(=O)NCc2ccccc2Cl)CC1	1%	10%	-1%	-1%	5%	6%
COc1ccc2nc(NC(=O)CSc3nc4cccnc4n3C)sc2c1	-3%	-43%	-4%	-1%	-4%	u
CCCCOc1ccc(-c2nnn(CC(=O)NCc3ccco3)n2)cc1	u	u	u	u	20%	u
O=C(/C=C/c1ccccc1)N1CCN(CCN2C(=O)c3cccc4cccc(c34)C2=O)CC1	1%	-13%[1.84 µM]	-5%	0%	2%	10µM*
COc1ccc(OCc2ccc(C(=O)O)cc2)cc1	6.7µM*	5µM*	12%	u	u	26%
CCOC(=O)c1ccc(NC(=O)c2cccc(S(=O)(=O)N3c4ccccc4CC3C)c2)s1 (stereo unspecified)	3%	-48%	-13%	-9%	-10%	21µM*
CCOc1ccc2nc(NC(=O)CSCC(=O)Nc3cc(C)on3)sc2c1	u	x	u	3.2µM*	u	u
CN(Cc1ccccc1)S(=O)(=O)c1ccc2[nH]c(=O)oc2c1	-4%	x	0%	2%	-2%	-9%
Cc1ccc(OCc2ccc(C(=O)O)o2)c([N+](=O)[O-])c1	27µM*	u	6%	u	u	u
CCN(CC)C(=O)CSc1nc2sc3c(c2c(=O)n1-c1ccc(C)cc1)CC(C)(C)SC3	4%	-2%	-1%	-1%	1%	-12%
Nc1nonc1C(=O)N/N=C/c1cc2c(cc1Br)OCO2	u	x	16%	-1%	-6%	5%
COc1ccc(OCC(=O)c2c[nH]c3ccccc23)cc1	3.8µM*	26%	18%	u	u	u
O=C(N/N=C/c1ccc2c(c1)OCO2)c1sc2cc(Cl)ccc2c1Cl	u	5%	6%	-5%	0%	13%
COCC(=O)N1CCC(Oc2cccc(C(=O)NCc3ccccn3)c2)CC1	1%	x	-5%	0%	-6%	-10%
Nc1ccc(-c2nnn(Cc3ccccc3F)n2)cc1	15µM*	x	u	u	u	u
CCc1ccc(NC(=O)C(=O)NCc2ccccn2)cc1	19µM*	x	u	3.5µM*	u	u
CCOc1ccc(S(=O)(=O)N2CCOCC2)cc1NC(=O)Cc1c(F)cccc1Cl	-2%	x	3%	-1%	-4%	-9%
c1ccc(-c2nnc(-c3ccccn3)nc2NC2CCCCC2)cc1	-2%	-80%	-3%	-19%	-13%	18µM*
CCN(CC(=O)Nc1c(F)cccc1F)C(=O)c1cc([N+](=O)[O-])ccc1N1CCOCC1	4%	x	2%	0%	0%	-14%
SMILES	FLuc counter	SMN2 splice up	ELG1 genotoxic	Rab9 prom act	NPC1 promoter act	ELG1 DNA repair
Cc1nc2ccccn2c1C(=O)NNS(=O)(=O)c1ccc(Cl)cc1	-1%	x	-10%	-5%	15%	2%
Cc1ccc(C)c(Nc2nc3nonc3nc2N2CCOCC2)c1	3%	-13%	-1%	2%	-1%	4%
COCC(C)n1c(C)cc(C(=O)COC(=O)c2nn(C)c(=O)c3ccccc23)c1C (stereo unspecified)	x	x	-1%	x	x	u
COc1cc(C(=O)Nc2cccc(C(C)=O)c2)cc(OC)c1OC	-24%	x	1%	-3%	-2%	18%
CCSc1nnc([C@H](Cc2ccccc2)NC(=O)OC(C)(C)C)o1	4%	0%	-4%	-1%	-4%	7%
COc1cc(OC)cc(C(=O)N=c2sc3ccccc3n2C)c1	u	10µM*	u	2.5µM*	u	u
Cc1ccn2c(Nc3ccc4c(c3)OCO4)c(-c3ccc(C)o3)nc2c1	24µM*	1%	x	x	x	x
CCOc1ccc(Nc2ncnc3c2cnn3-c2ccccc2)cc1	5%	-2%	18µM*	25%	21%	18%
COc1ccc(/C=C/C(=O)NNC(=O)c2cc(C)oc2C)cc1	-15%	x	-3%	7%	0%	-1%
CCOc1ccccc1NC(=O)c1ccc2c(=O)n3c(nc2c1)CCCCC3	u	x	-6%	4%	11%	-5%
N=C1SCC(=O)N1c1nc(-c2ccccc2)cs1	5.4µM*	11µM*	u	2µM*	2.2µM*	u
Cc1ccc(SC(C)C(=O)N2CCN(c3ccccc3)CC2)cc1 (stereo unspecified)	5%	x	-7%	0%	2%	-6%
Cc1nnc2n(-c3ccccc3)c(=O)c3c4c(sc3n12)CC(C)CC4 (stereo unspecified)	2%	22µM*	-2%	-7%	-6%	18%
O=C(CNC(=O)c1cccc(Br)c1)N/N=C/c1cn[nH]c1-c1ccccc1	3%	-10%	0%	-6%	0%	0%
CCn1c(C)cc(/C=C2/SC(=O)N(CC(=O)N3CCCC3)C2=O)c1C	21µM*	x	-9%	11%	8%	u
Cc1ccc(-c2cc(C(=O)N3CCOCC3)c3ccccc3n2)cc1	11µM*	13%	25%	18%	7%	12%
Cc1sc2ncnc(N3CCC(C(=O)Nc4ccccc4C(C)(C)C)CC3)c2c1C	2%	x	-11%	0%	-1%	9.2µM*
CC(C)Oc1cccc(-c2cc(C(=O)N3CCN(c4ncccn4)CC3)c3ccccc3n2)c1	1.3µM*	29%	-12%	17%	24%	15µM*
COc1cc(-c2noc(-c3ccc(N4CCOCC4)c([N+](=O)[O-])c3)n2)cc(OC)c1OC	19µM*	x	x	x	x	x
N#Cc1cccc(NC(=O)c2cc3c(s2)-c2ccc(Cl)cc2SC3)c1	-6%	-5%	x	x	x	x
COc1cccc(N2CC(C(=O)Nc3nnc(SCC(=O)Nc4cc(C)on4)s3)CC2=O)c1 (stereo unspecified)	1%	u	2%	-4%	-3%	-12%

Screens (PubChem BioAssay)
